PubChem BioAssay AID1259415 (National Center for Advancing Translational Sciences (NCATS), 2018)
“And” between values parts separate entries of the source, which are not always exact repeats. Equal entries are not always repeated. In all, about 410,000 compounds went through this assay and about 18,000 (4.4%) were called active. About 7% were inconclusive and are not listed. Rule as the data show it: active = activity change below about -60%; inconclusive = no clear call, values can overlap the other calls; inactive = above about -39%. This excerpt belongs to a sample that is enriched for actives. A structure can be active in one record and inactive in another.

experiment: qHTS Assay for inhibitors of the human cytomegalovirus (HCMV); conditions: HFF cells, HCMV-luciferase reporter, 72 h; at 57.5 µM; stronger effect = lower value
Outline: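 After 16 h attachment at 37C, HFF cells received test compound and HCMV-luciferase (1 PFU/cell); reporter luminescence read 72 h later, data normalized against buffer-only and known inhibitor Salinomycin.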
% is scaled to controls: 0 for no effect and ±100 for the full control effect.

Q: With `CC(C)CNC(=O)CC(c1ccccc1)c1c(O)ccc2ccccc12` (centres undefined) as the molecule, how does the activity change, negative = inhibition read?
A: 16% (inactive)

Q: With `Cc1ccc(-n2nnnc2CNC(=O)c2ccccc2C)cc1C` as the molecule, how does the activity change, negative = inhibition read?
A: -15.5% (inactive)

Q: For `COC(=O)c1cc(NC(=O)c2cnc(SC)nc2-c2ccccc2)cc(C(=O)OC)c1`, which activity change, negative = inhibition is on record?
A: 22.8% (inactive)

Q: For `CC(C)(C)c1cc(C(=O)NN)n(Cc2ccc(Cl)cc2Cl)n1`, which activity change, negative = inhibition is on record?
A: -79.4% (active)

Q: For `O=C(Nc1ccc(Cl)cc1)c1csc(C(O)c2cccc(C(F)(F)F)c2)n1` (centres undefined), which activity change, negative = inhibition is on record?
A: -20.2% (inactive)

Q: Which activity change, negative = inhibition does the source give for `Cc1cc(Cl)c(S(=O)(=O)Nc2ccc3c(c2)OCCO3)cc1OCC(N)=O` here?
A: -65.5% (active)

Q: Which activity change, negative = inhibition does the source give for `Cc1ccc(CCNC(=O)C2CCN(c3nnc(-n4cccc4CNc4ccc(C)cc4)s3)CC2)cc1` here?
A: -72.7% (active)

Q: For `CCOc1cc(-c2nnc(SCC(=O)NC3CCCC3)nc2-c2ccc(OC)c(OCC)c2)ccc1OC`, which activity change, negative = inhibition is on record?
A: 24.6% (inactive)

Q: For `N#Cc1ccccc1Cn1cnc2nc3c(cc2c1=O)CCCC3`, which activity change, negative = inhibition is on record?
A: 21.2% (inactive)

Q: For `COc1ccc(F)cc1C(=O)COC(=O)c1n[nH]c(=O)c2ccccc12`, which activity change, negative = inhibition is on record?
A: 49.5% (inactive)

Q: With `CCOC(=O)c1c(NC(=O)C2(C)Cc3ccccc3C(=O)O2)sc2c1CCCC2` (centres undefined) as the molecule, how does the activity change, negative = inhibition read?
A: -77.4% (active)

Q: For `CC(=O)[C@@]12O[C@@H]1C[C@H]1[C@@H]3CC[C@H]4C[C@@H](O)CC[C@]4(C)[C@H]3CC[C@@]12C`, which activity change, negative = inhibition is on record?
A: -16% (inactive)

Q: For `CSc1ccc(CCNC(=O)c2cnn(-c3ccccc3)c2-n2cccc2)cc1`, which activity change, negative = inhibition is on record?
A: -13.5% (inactive)

Q: Which activity change, negative = inhibition does the source give for `COc1ccc(NC(=O)Cn2cc(C(=O)c3ccncc3)c(=O)c3cc(C)ccc32)cc1Cl` here?
A: -8.82% (inactive)

Q: For `CC1=C(C(=O)OCc2ccc(C)cc2)C(c2c(Cl)cccc2Cl)CC(=O)N1` (centres undefined), which activity change, negative = inhibition is on record?
A: -18.7% (inactive)

Q: With `O=C(NCC(c1ccco1)S(=O)(=O)c1cccs1)c1ccc(F)cc1` (centres undefined) as the molecule, how does the activity change, negative = inhibition read?
A: 0% (inactive)

Q: Which activity change, negative = inhibition does the source give for `Cc1ccccc1OCCC(=O)OCC(=O)NC(C)c1ccccc1` (centres undefined) here?
A: 145% (inactive)

Q: For `COc1ccc(-n2nc(C(=O)NCCc3ccc(Cl)cc3)c3c4ccccc4n(C)c3c2=O)cc1Cl`, which activity change, negative = inhibition is on record?
A: 1.81% (inactive)

Q: Which activity change, negative = inhibition does the source give for `C=CCNC(=O)c1cc2nc(C3CC3)cc(C(F)F)n2n1` here?
A: 37.6% (inactive)

Q: Which activity change, negative = inhibition does the source give for `O=C(NCCc1ccc(F)cc1)c1ccc2nccnc2c1` here?
A: 104% (inactive)

Q: Which activity change, negative = inhibition does the source give for `O=C(/C=C/c1ccccc1)Nc1cc(-c2nc3cc(Cl)ccc3o2)ccc1Cl` here?
A: 88.6% (inactive)

Q: For `C[C@]12CC[C@H](O)C[C@H]1CC[C@@H]1C2CC[C@]2(C)[C@@H](C3=CC(=O)OC3)[C@@H](O)C[C@]12O` (some centres undefined), which activity change, negative = inhibition is on record?
A: -99.6% (active)

Q: With `O=C(NC1CC(=O)N(c2ccc(Cl)cc2)C1)C1CCCC1` (centres undefined) as the molecule, how does the activity change, negative = inhibition read?
A: 16.2% (inactive)

Q: For `O=C(NCc1ccccc1Cl)C1=Cc2cc(Br)ccc2OC1`, which activity change, negative = inhibition is on record?
A: -3.65% (inactive)

Q: Which activity change, negative = inhibition does the source give for `Cc1cc(C)c(NC(=O)CCc2c(C)nc3c(c(C)nn3C(C)(C)C)c2C)c(C)c1` here?
A: 3.32% (inactive)

Q: Which activity change, negative = inhibition does the source give for `Oc1c(C(c2ccc(F)cc2)N2CCN(Cc3ccccc3)CC2)sc2nc(-c3ccco3)nn12` (centres undefined) here?
A: -3% (inactive)

Q: Which activity change, negative = inhibition does the source give for `CC(=O)N1CCCc2cc(S(=O)(=O)N3CCC(C(=O)NCc4ccc(C)cc4)CC3)ccc21` here?
A: -4.1% (inactive)

Q: With `CCOC(=O)c1ccc(NC(=O)c2c(NCc3cccs3)sc3c2CCCC3)cc1` as the molecule, how does the activity change, negative = inhibition read?
A: -7.9% (inactive)

Q: Which activity change, negative = inhibition does the source give for `C=Cc1ccc(Cn2c(C(=O)O)c(CNC3CCCC3)c3ccc(C)cc32)cc1` here?
A: -2.87% (inactive)

Q: Which activity change, negative = inhibition does the source give for `O=C(NCc1nnnn1-c1ccc(Cl)cc1)c1ccc2c(c1)OCO2` here?
A: 21% (inactive)

Q: Which activity change, negative = inhibition does the source give for `O=C(Nn1c(-c2ccc(Cl)cc2)nc2ccccc2c1=O)c1cccnc1Cl` here?
A: -11.2% (inactive)

Q: With `Cc1cc(C)nc(S/C=C/C(=O)c2ccccc2)n1` as the molecule, how does the activity change, negative = inhibition read?
A: -90.7% (active)

Q: For `CC1=CC(=C(C#N)c2nc3ccccc3s2)C=C(C)N1c1ccc(F)cc1F`, which activity change, negative = inhibition is on record?
A: -64.6% (active)

Q: Which activity change, negative = inhibition does the source give for `O=C(NC1CCCCC1)C1CC(=O)N(CCc2ccccc2)C1` (centres undefined) here?
A: -109% (active)

Q: With `COc1ccc(N(CC(=O)Nc2ccc(F)c(F)c2)S(=O)(=O)c2c(C)[nH]c(=O)[nH]c2=O)cc1` as the molecule, how does the activity change, negative = inhibition read?
A: 0% (inactive)

Q: For `CCOc1ccc(S(=O)(=O)c2cn(Cc3ccc(OC)cc3)c3ccc(F)cc3c2=O)cc1`, which activity change, negative = inhibition is on record?
A: 5.49% (inactive)

Q: For `CCC1CCCCN1S(=O)(=O)c1ccc(NC(=O)c2cc(=O)c3ccccc3o2)cc1` (centres undefined), which activity change, negative = inhibition is on record?
A: -21.4% (inactive)

Q: With `CCOC(=O)c1cnc2ccc(F)cc2c1Nc1ccc2c(c1)OCCO2` as the molecule, how does the activity change, negative = inhibition read?
A: -76.3% (active)

Q: Which activity change, negative = inhibition does the source give for `CC(C)CNc1ncnc2c1nnn2C` here?
A: -27.2% (inactive)

Q: Which activity change, negative = inhibition does the source give for `CC1CCCCN1Cc1c(O)ccc2c(=O)c(-c3cccc(Cl)c3)c(C(F)(F)F)oc12` (centres undefined) here?
A: 11.3% (inactive)

Q: For `N#Cc1ccc(CC(O)c2nc(C(=O)Nc3ccccc3)cs2)cc1` (centres undefined), which activity change, negative = inhibition is on record?
A: -100% (active)

Q: For `O=C(OCCN1CCOCC1)C1(c2ccccc2)CCCCC1`, which activity change, negative = inhibition is on record?
A: -71.6% (active)

Q: For `CC(C)C(c1nnnn1Cc1ccccc1)N1CCC(C(N)=O)CC1` (centres undefined), which activity change, negative = inhibition is on record?
A: 55.3% (inactive)

Q: Which activity change, negative = inhibition does the source give for `Cc1ccc(O)c(NC(=O)c2cc(-c3ccco3)on2)c1` here?
A: -60.7% (active)

Q: For `O=C(CC(n1cncn1)C(Cl)(Cl)Cl)c1ccc([N+](=O)[O-])cc1` (centres undefined), which activity change, negative = inhibition is on record?
A: -0.398% (inactive)

Q: For `COc1ccc(-c2noc(CCCC(=O)NC3CCCC3)n2)cc1OC`, which activity change, negative = inhibition is on record?
A: -17% (inactive)

Q: With `Cn1cncc1-c1cc2cnc(Nc3ccc(OC(F)(F)F)cc3)cc2[nH]1` as the molecule, how does the activity change, negative = inhibition read?
A: -21.4% (inactive)

Q: With `O=C1CCC[C@H]2[C@@H](Cc3ccccc3)[C@@H](NS(=O)(=O)c3ccc([N+](=O)[O-])cc3[N+](=O)[O-])CC[C@]23CCCN13` as the molecule, how does the activity change, negative = inhibition read?
A: -34.8% (inactive)

Q: For `O=C(NCc1ccccc1Cl)C1CCN(c2ncnc3c2nc2n3CCCCC2)CC1`, which activity change, negative = inhibition is on record?
A: 0% (inactive) and -68.9% (active)

Q: For `Cc1cc(Cl)c(S(=O)(=O)N(C)C)cc1OCC(N)=O`, which activity change, negative = inhibition is on record?
A: 12.2% (inactive)

Q: With `CCOc1ccc(C(=O)c2cn(Cc3ccccc3OC)c3ccc(F)cc3c2=O)cc1` as the molecule, how does the activity change, negative = inhibition read?
A: -39% (inactive)

Q: For `O=C(NCCCN1CCCCC1)C1CC(=O)N(CCc2ccccc2)C1` (centres undefined), which activity change, negative = inhibition is on record?
A: 0.846% (inactive)

Q: With `Cc1cccc(OCC(=O)N(Cc2ccc(C(C)C)cc2)Cc2ccco2)c1C` as the molecule, how does the activity change, negative = inhibition read?
A: -2.95% (inactive)

Q: Which activity change, negative = inhibition does the source give for `CC1CCC(C(C)C)C(=O)/C1=C\c1ccc(NC(=O)CCC(=O)O)cc1` (centres undefined) here?
A: -26.4% (inactive)

Q: Which activity change, negative = inhibition does the source give for `CO/N=C/CC(=O)c1ccc(OC)cc1` here?
A: -35.1% (inactive)

Q: For `CS(=O)(=O)c1ccc(-c2nnc(NC(=O)c3ccc4c(c3)OCCO4)o2)cc1`, which activity change, negative = inhibition is on record?
A: -0.462% (inactive)

Q: With `COc1ccc(C(=O)C[n+]2ccc(C)cc2)cc1` as the molecule, how does the activity change, negative = inhibition read?
A: 72% (inactive)

Q: For `COc1ccc(CNC(=O)c2ccc(NC(=O)N3CC4CCCN4c4ccccc43)cc2)cc1` (centres undefined), which activity change, negative = inhibition is on record?
A: -1.77% (inactive)

Q: For `Cc1nnc(SCc2cc(=O)c3cc(F)ccc3[nH]2)n1C`, which activity change, negative = inhibition is on record?
A: 17.7% (inactive)
